Assay [1] is described as follows: resazurin metabolic signal in HepG2 cells – cell-based, resazurin fluorescence, 24 h, PK04 Diversity Set, profiling panel (AID 1172). The settings on record: HepG2 viability, higher = more signal. In general terms: Resazurin is reduced to fluorescent resorufin, in cell work by metabolically active cells.
The nature of assay [2]: budding yeast growth changes without added modifier – OD600, strain BY4716, 24 h, basal condition, primary screen (AID 1173). The note with it: S. cerevisiae BY4716 growth, OD600, 24 h; higher = more signal, called active from +8 up or from −8 down.
Assay [3] is described as follows: viability profiling in MM1S myeloma cells – cell-based, resazurin fluorescence, basal, 24 h, PK04 Diversity Set, profiling panel (AID 1174).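 Note: MM1S multiple myeloma cell line.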 The settings on record: higher = more signal, called active from +8 up or from −8 down.
The target of assay [4] is Dihydroorotate dehydrogenase (quinone), mitochondrial (Plasmodium falciparum (isolate 3D7)) (UniProt Q08210). Put plainly: inhibition of P. falciparum DHODH – biochemical, C-terminal His tag, absorbance 600 nm, primary screen (AID 1175).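 Note: recombinant parasite enzyme with a five histidine tag at its C terminus.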 The settings on record: PfDHODH enzyme, DCIP absorbance 600 nm; higher = more signal, called active from +8 up or from −8 down.
Assay [5] is described as follows: inhibition of PAO1 biofilm formation – strain PAO1, LB-PBS medium, absorbance 600 nm, primary screen (AID 1176). The note with it: P. aeruginosa PAO1 growth/biofilm, A600, 12 h; higher = more signal.
Assay [6] in a line: growth modulation of vineyard yeast isolate – strain RM11-1a, OD600, basal, 24 h, primary screen (AID 1177).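 Note: cultures grown under basal conditions with no added stressor.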 The settings on record: S. cerevisiae RM11-1a growth, OD600, 24 h; higher = more signal, called active from +8 up or from −8 down.
Assay [7] can be described thus: growth of efflux-deficient E. coli DRC39 – strain DRC39, OD650, 24 h, E. coli filamentation inducers, primary screen (AID 1178).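 Note: growth measured as culture turbidity by optical density at 650 nm.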 The note with it: E. coli DRC39 acrAB, higher = more signal, called active from +8 up or from −8 down.
The nature of assay [8]: growth of efflux-deficient E. coli DRC39 – strain DRC39, OD650, 48 h, E. coli filamentation inducers, primary screen (AID 1179).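 Note: screen aims at cell division blockers that make cells filament.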 The settings on record: E. coli DRC39 delta-acrAB growth, higher = more signal, called active from +8 up or from −8 down.
The nature of assay [9]: viability profiling in RPMI8226 myeloma cells – cell-based, resazurin fluorescence, basal, 24 h, PK04 Diversity Set, profiling panel (AID 1180).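 Note: RPMI8826 multiple myeloma cell line at 5000 cells per well.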 The note with it: higher = more signal.
Assay [10] addresses E3 ubiquitin-protein ligase XIAP (Homo sapiens) (UniProt P98170). Put plainly: small molecules binding XIAP protein – biophysical, small-molecule microarray, fluorescence 635 nm, primary screen (AID 1181).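 Note: score merges 667 nm emission and signal to noise over triplicate slides.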 The note with it: higher = more signal.
The test system of assay [11] is XIP peptide (Xip251-270) binding. Put plainly: XIP fragment 251-270 binding compounds – biochemical, small-molecule microarray, fluorescence 635/667 nm, 0.1 µg/mL protein, primary screen (AID 1182). The note with it: fluorescent protein binding, 635 nm, higher = more signal, called active from +8 up or from −8 down.
A further assay concerns XIP peptide (Xip251-270). In words: compounds binding XIP fragment 251-270 – biochemical, small-molecule microarray, fluorescence 635/667 nm, 0.5 µg/mL protein, primary screen (AID 1183). The note with it: fluorescence 635 nm, higher = more signal.
A short description of assay [12]: blood-stage malaria parasite viability loss – strain 3D7, DAPI fluorescence, 100 nL, primary screen (AID 1184).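 Note: parasites grown inside human red blood cells in medium with human serum.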 The note with it: P. falciparum 3D7 growth, 3 d, higher = more signal.
The target in assay [13] is Homeobox protein Hox-A13 (Mus musculus) (UniProt Q62424). In words: disruptors of Hoxa13 oligonucleotide interaction – biochemical, fluorescence polarization, labeled oligonucleotide, primary screen (AID 1185). The settings on record: Hoxa13:DNA binding, 15 min, higher = more signal, called active from +8 up or from −8 down.
A short description of assay [14]: blockers of DNA damage checkpoint Chk1 activation – imaging, HeLa, hydroxyurea, phospho-Chk1 antibody, percent positive cells, primary screen (AID 1186). The settings on record: hydroxyurea-induced phospho-Chk1 immunofluorescence imaging, higher = more signal.
Assay [15] can be described thus: blockers of DNA damage checkpoint Chk1 activation – imaging, HeLa, hydroxyurea, phospho-Chk1 nuclear intensity, primary screen (AID 1187). The note with it: hydroxyurea-induced phospho-Chk1 immunofluorescence imaging, higher = more signal.

Molecules are shown by their SMILES. Several values for one entry are separate records, joined by “and”; a condition that tells them apart may be missing. Equal values may be shown once. Activity calls are given as the source filed them. Unless noted, the rule behind the calls is not given here.

Dihydroorotate dehydrogenase (quinone), mitochondrial (Plasmodium falciparum (isolate 3D7)), sequence (Q08210 whole entry, looked up): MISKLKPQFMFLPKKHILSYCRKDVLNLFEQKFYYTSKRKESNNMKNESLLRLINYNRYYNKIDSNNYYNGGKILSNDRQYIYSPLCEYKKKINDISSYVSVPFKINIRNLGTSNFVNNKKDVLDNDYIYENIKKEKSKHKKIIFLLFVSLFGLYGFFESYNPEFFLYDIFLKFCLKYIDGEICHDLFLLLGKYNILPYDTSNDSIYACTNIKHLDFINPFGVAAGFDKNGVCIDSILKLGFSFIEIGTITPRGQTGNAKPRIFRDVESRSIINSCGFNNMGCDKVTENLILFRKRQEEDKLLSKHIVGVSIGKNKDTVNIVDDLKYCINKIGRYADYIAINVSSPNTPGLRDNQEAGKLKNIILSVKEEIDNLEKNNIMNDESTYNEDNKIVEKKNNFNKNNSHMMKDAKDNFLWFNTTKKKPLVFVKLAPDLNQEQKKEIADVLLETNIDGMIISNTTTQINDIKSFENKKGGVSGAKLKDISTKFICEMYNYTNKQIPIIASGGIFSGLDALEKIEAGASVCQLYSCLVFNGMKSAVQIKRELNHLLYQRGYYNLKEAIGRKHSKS
Homeobox protein Hox-A13 (Mus musculus), sequence (Q62424 whole entry, looked up): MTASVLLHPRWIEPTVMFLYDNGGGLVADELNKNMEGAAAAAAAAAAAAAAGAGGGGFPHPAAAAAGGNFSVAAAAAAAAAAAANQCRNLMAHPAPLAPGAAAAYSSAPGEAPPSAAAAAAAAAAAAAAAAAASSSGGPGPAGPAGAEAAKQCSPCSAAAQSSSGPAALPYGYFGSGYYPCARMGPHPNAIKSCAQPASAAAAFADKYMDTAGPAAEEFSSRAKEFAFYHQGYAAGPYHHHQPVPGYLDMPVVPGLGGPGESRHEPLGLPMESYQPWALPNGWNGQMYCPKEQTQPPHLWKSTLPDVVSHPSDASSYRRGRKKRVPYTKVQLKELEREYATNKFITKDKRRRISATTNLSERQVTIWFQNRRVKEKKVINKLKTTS
E3 ubiquitin-protein ligase XIAP (Homo sapiens), sequence (P98170 whole entry, looked up, the tested form may be a part): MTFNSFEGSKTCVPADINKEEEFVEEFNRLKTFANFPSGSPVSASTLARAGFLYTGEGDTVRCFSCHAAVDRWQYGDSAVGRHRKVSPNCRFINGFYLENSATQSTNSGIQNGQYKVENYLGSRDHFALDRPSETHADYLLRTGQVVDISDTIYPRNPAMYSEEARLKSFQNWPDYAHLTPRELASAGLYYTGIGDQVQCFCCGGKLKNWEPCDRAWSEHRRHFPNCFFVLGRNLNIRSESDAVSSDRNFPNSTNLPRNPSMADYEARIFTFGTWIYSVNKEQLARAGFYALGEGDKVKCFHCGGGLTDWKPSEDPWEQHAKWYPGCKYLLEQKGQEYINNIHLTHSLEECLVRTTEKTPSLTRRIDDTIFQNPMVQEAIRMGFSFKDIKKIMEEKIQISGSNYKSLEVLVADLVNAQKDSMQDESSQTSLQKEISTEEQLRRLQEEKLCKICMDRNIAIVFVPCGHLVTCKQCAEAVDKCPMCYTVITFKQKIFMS

Turning to `COc1ccc(O[C@H]2C=C[C@@H](c3ccccc3)O[C@@H]2COC(=O)CCC(C)=NO[C@H](C)c2cn([C@H](CO)Cc3ccccc3)nn2)cc1`, the z-score was 0.327 and 0.346 in assay [1]; 0.496 (inactive) and 1.83 (inactive) in assay [2]; 0.149 (inactive) and -0.116 (inactive) in assay [3]; -1.31 (inactive) and -0.491 (inactive) in [5]; 0.581 (inactive) and 1.67 (inactive) in assay [6]; 0.521 (inactive) and 0.693 (inactive) in [7]. The z-score in assay [8] was -0.313 (inactive) and 0.596 (inactive); in assay [9] it was 0.651 and 0.198; in assay [12], -1.46 and -1.1; in [13] it was -5.26 (inactive) and -4.59 (inactive). The composite z-score in assay [4] was 0.899 (inactive) and -0.413 (inactive); in assay [10] it was -0.252 and -0.188; in assay [11], 0.31 (inactive) and 0.164 (inactive); in the assay with XIP peptide (Xip251-270), 0.238 and 0.548.
In the case of `CCOC(=O)[C@H](CC(C)C)NC(=O)CCC1CC(OC(=O)NCc2cccc3ccccc23)CC2(CCCC(COC(=O)NCc3ccccc3)O2)O1` (stereo partly drawn), the z-score in [1] was 0.928; in [2] it was -1.76 (inactive); in assay [3], 1.06 (inactive); in [5] it was -0.0326 (inactive); in assay [6], -0.527 (inactive); in assay [7], -0.482 (inactive). Further, the z-score was -0.102 (inactive) in [8], 0.588 in [9], -1.8 in [12] and -2.88 (inactive) in assay [13]. Besides, the composite z-score in assay [4] was -0.621 (inactive); in [10], -0.125; in [11] it was -0.17 (inactive); in the assay on XIP peptide (Xip251-270) it was 0.374.
Consider `C[N+](C)(C)CCCCCCNC(=O)[C@@H]1C[C@@H]2C(=O)N[C@@H](CCCC[N+](C)(C)C)C(=O)N2[C@@H]1c1ccc(O)cc1`, for which the z-score in [1] is 0.104 and 0.822; in assay [2], 0.292 (inactive) and 0.384 (inactive); in [3], 0.436 (inactive) and 0.422 (inactive); in assay [5], -0.462 (inactive) and 0.0499 (inactive); in [6], 1.06 (inactive) and 1.11 (inactive); in assay [7], 0.52 (inactive) and -0.04 (inactive). Moreover, the z-score is 0.801 (inactive) and -0.431 (inactive) in assay [8]; 0.608 and -0.287 in assay [9]; 0.202 and -0.0272 in assay [12]; -0.929 (inactive) and -2.3 (inactive) in assay [13]; 0.556 (inactive) and 0.31 (inactive) in [14]; 0.424 (inactive) and 0.327 (inactive) in assay [15]. In addition, the composite z-score in assay [4] was -0.792 (inactive) and -0.983 (inactive); in assay [10], -0.277 and -0.227; in assay [11] it was 0.134 (inactive) and 0.316 (inactive); with XIP peptide (Xip251-270), 0.907 and 0.898.
For `C[C@@H]1CN2[C@@H](CC[C@@H](C)[C@@H]2c2ccc(Br)cc2)C(=O)O1`, the z-score in [1] is 0.0519 and -0.598; in [2], 0.214 (inactive) and -2.02 (inactive); in [3], 0.475 (inactive) and -0.181 (inactive); in assay [5], -0.188 (inactive) and 0.417 (inactive); in [6], 0.999 (inactive) and -1.13 (inactive); in [7] it was 0.322 (inactive) and 0.819 (inactive). For the same compound, the z-score in assay [8] is -1.32 (inactive) and -0.313 (inactive); in assay [9], 0.967 and -0.0883; in assay [12] it was -0.218 and 0.559; in assay [13], 0.101 (inactive) and -0.0592 (inactive). The composite z-score in assay [4] was 0.694 (inactive) and -1.1 (inactive); in assay [10], 0.118 and 0.166; in [11], -0.0537 (inactive) and -1.1 (inactive); in the assay on XIP peptide (Xip251-270) it was -0.252 and 0.581.
With `C[N+](C)(C)CCCCNC(=O)[C@@H]1C[C@@H]2C(=O)N[C@@H](CCCC[N+](C)(C)C)C(=O)N2[C@@H]1c1cccc(OCCO)c1`, the z-score is -0.249 and -0.0346 in assay [1]; 0.962 (inactive) and 0.187 (inactive) in assay [2]; 0.405 (inactive) and 0.349 (inactive) in assay [3]; -0.239 (inactive) and 0.022 (inactive) in assay [5]; 1.57 (inactive) and 0.24 (inactive) in assay [6]; 0.113 (inactive) and -0.132 (inactive) in [7]. The z-score in [8] was -0.0555 (inactive) and 0.517 (inactive); in assay [9], 0.399 and 0.607; in assay [12] it was -0.0982 and -0.462; in assay [13], -0.648 (inactive) and -1.01 (inactive); in assay [14], -0.123 (inactive) and -0.528 (inactive); in assay [15], 0.0051 (inactive) and -0.229 (inactive). Also, the composite z-score is -30.9 (active) and -30.3 (active) in assay [4]; 1.01 and -0.22 in assay [10]; 0.785 (inactive) and 1.87 (inactive) in assay [11]; 0.697 and 0.917 in the assay on XIP peptide (Xip251-270).
As to `CCCNC(=O)OC[C@H]1O[C@H](CCON=C(C)CCC(=O)OC[C@H]2O[C@H](C#Cc3ccccc3)C=C[C@@H]2Oc2ccc(C)cc2)C=C[C@@H]1Oc1ccc(OC)cc1`, the z-score in [1] is 0.462; in assay [2], 0.889 (inactive); in assay [3] it was -0.0269 (inactive); in assay [5], -0.066 (inactive); in assay [6], 0.432 (inactive); in assay [7] it was 0.715 (inactive). The z-score is 0.565 (inactive) in assay [8], 0.75 in [9], -2.1 in [12] and -0.983 (inactive) in assay [13]. In addition, the composite z-score is -0.754 (inactive) in [4], 0.0408 in assay [10], -0.238 (inactive) in assay [11] and -0.439 with XIP peptide (Xip251-270).
